This passage reports Potency results from PubChem BioAssay (Tox21).

Results filed as inconclusive are left out. The source made the active and inactive calls. Unless noted, calls come from the whole dose curve.

The nature of assay [1]: Nuclear factor erythroid 2-related factor 2/antioxidant responsive element (Nrf2/ARE) small molecule agonists: qHTS cell viability counter screen in human keratinocytes (AID 1919968; active = well fitted curve in the direction sought with a large enough effect in the repeat runs; an effect the other way counts as inactive or inconclusive; note: nearly all actives have a fitted effect of over 55% in size). An outline of the steps:
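Stably transfected HaCaT (KeratinoSens), 1,500/well. Test agents in DMSO were applied for 23 h, 37 C/5% CO2. CellTiter-Fluor was incubated 1 h before the fluorescence read.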
For orientation: In qHTS, concentration-response curves come from the screen itself.

The nature of assay [2]: Nuclear factor erythroid 2-related factor 2/antioxidant responsive element (Nrf2/ARE) small molecule agonists: luciferase reporter gene qHTS assay in human keratinocytes (AID 1919969). Note: nearly all actives have a fitted effect of over 35% in size. Note: potency is the fitted concentration of half-maximal effect. In general terms: In a reporter assay the amount or activity of a reporter protein is the signal.
The target of assay [3] is Gonadotropin-releasing hormone receptor (Homo sapiens) (UniProt P30968). The assay can be described thus: Human gonadotropin-releasing hormone receptor (GnRHR) small molecule agonists, calcium flux assay in GnRHR-HEK293 cells (AID 1920063). Note: nearly all actives have a fitted effect of over 35% in size. An outline of the steps: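 Stable human GnRHR HEK293 line. 18 h plating, then calcium dye for 1 h at 37 C. Agonist-mode compound addition from DMSO stocks; fluorescence monitored 3 min.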
(Calcium flux is commonly read through the fluorescence of an indicator in the cells.)

For assay [4], the target named is KiSS-1 receptor (Homo sapiens) (UniProt Q969F8). Put plainly: Human kisspeptin (KISS1R) small molecule agonists, calcium flux assay in KISS1R-HEK293 cells (AID 1920064; active = well fitted curve in the direction sought with a large enough effect in the repeat runs; an effect the other way counts as inactive or inconclusive). The method in brief:
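After overnight (18 h) culture at 37 C/5% CO2, human KISS1R-HEK293 cells received calcium dye for 1 h, then test compound; emission at 540 nm (excitation 480 nm) was tracked for 3 min.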

The nature of assay [5]: G protein-coupled receptor (GPCR) small molecule agonists, calcium flux assay: HEK293 wild type cell line counter screen (AID 1920065). An outline of the steps:
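Following 18 h incubation at 37 C/5% CO2, plates got calcium dye for 1 h; compounds, ATP or DMSO were then pinned in and fluorescence followed kinetically (480/540 nm).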

Assay [6] can be described thus: p53 small molecule agonists, cell-based qHTS assay with human liver microsomes: qHTS cell viability counter screen (AID 1963579). Note: nearly all actives have a fitted effect of over 45% in size. The method in brief:
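Metabolically activated exposure: compounds, human liver microsomes and NADPH (0.5 mg/mL final apiece) were added to p53RE-bla cells seeded 5 h earlier, left 16 h at 37 C, and then assessed for viability by CellTiter-Glo luminescence.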

A short description of assay [7]: p53 small molecule agonists, cell-based qHTS assay with rat liver microsomes: qHTS cell viability counter screen (AID 1963580). Note: nearly all actives have a fitted effect of over 45% in size. An outline of the steps: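 Cytotoxicity counter screen: intracellular ATP measured by CellTiter-Glo luminescence in the same wells as the beta-lactamase reporter read, on HCT-116 p53RE-bla cells exposed 16 h at 37 C to compounds with rat liver microsomes and NADPH, each 0.5 mg/mL final.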

Assay [8] addresses 5-hydroxytryptamine receptor 2A (Homo sapiens) (UniProt P28223). Put plainly: 5-hydroxytryptamine receptor 2A (HTR2A) small molecule antagonists, cell-based qHTS assay (AID 1963586). Note: nearly all actives have a fitted effect of over 45% in size. The method in brief: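 CHO cells stably expressing human HTR2A were plated for 18 h at 37 C, then loaded with calcium dye for 1 h. Compounds were preincubated 5 min at room temperature before DOI (4 nM solution) was added. Kinetic fluorescence was read for 3 min.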

The target is the same in assay [9]. The assay can be described thus: 5-hydroxytryptamine receptor 2A (HTR2A) small molecule agonists, cell-based qHTS assay (AID 1963587). Note: nearly all actives have a fitted effect of over 30% in size. The method in brief:
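CHO cells stably expressing human HTR2A, plated 18 h, loaded with calcium dye 1 h at 37 C. Agonist mode: compounds added and intracellular calcium fluorescence recorded kinetically for 2 min at 1 sec intervals.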

Assay [10] has as its target Muscarinic acetylcholine receptor M1 (Homo sapiens) (UniProt P11229). Put plainly: Cholinergic receptor muscarinic 1 (CHRM1) small molecule antagonists, cell-based qHTS assay (AID 1963588). Note: nearly all actives have a fitted effect of over 40% in size. Note: potency is the fitted concentration of half-maximal effect. An outline of the steps: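 Compounds were tested at 15 concentrations in three independent runs. Dye-loaded CHRM1-CHO cells were exposed 5 min at room temperature before stimulation by acetylcholine added at 50nM. Intracellular calcium was read kinetically on FDSS for 3 min.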

Assay [11] has the same target. Put plainly: Cholinergic receptor muscarinic 1 (CHRM1) small molecule agonists, cell-based qHTS assay (AID 1963589). Note: nearly all actives have a fitted effect of over 35% in size. The method in brief:
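Kinetic fluorescence (1 s intervals) of calcium-sensitive dye in human M1 CHO cells after compound addition; cells pre-incubated 18 h at 37 C/5% CO2 and dye-loaded 1 h.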

Assay [12] can be described thus: cAMP Responsive Elements (CRE) small molecule antagonists, cell-based qHTS assay (AID 1963591; active = well fitted inhibition curve with a large enough effect in the signal ratio in the repeat runs, not every such curve was filed as active; the % refers to the signal ratio). The method in brief:
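Reporter line CRE-bla HEK 293T in dialyzed-FBS DMEM; cells preincubated 18 h, treated 3 h with compound plus NKH477 (0.25 uM final); LiveBLAzer FRET, 2 h RT.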

Assay [13] deals with Beta-2 adrenergic receptor (Homo sapiens) (UniProt P07550). Put plainly: Adrenergic beta2 receptor (ADRB2) small molecule antagonists, cell-based qHTS assay (AID 1963592). Note: series mostly up to about 92 µM; nearly all actives have a fitted effect of over 50% in size. An outline of the steps:
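Assay format: CHO-ADRB2 cells, 18-20hr seeding at 37C/5% CO2, then compound plus 1nM isoproterenol agonist mix for 0.5hr RT. Homogeneous time-resolved fluorescence cAMP detection after 1hr, expressed as 665/615 nm ratio.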

Assay [14] addresses D(2) dopamine receptor (Homo sapiens) (UniProt P14416). The assay can be described thus: Dopamine D2 receptor (DRD2) small molecule agonists, cell-based qHTS assay (AID 1963594). Note: nearly all actives have a fitted effect of over 35% in size. An outline of the steps: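 HEK293 cells stably expressing human DRD2, pre-treated with PDE inhibitor Ro20-1724 (0.1 mM final) and compound 10 min at room temperature, then stimulated with NKH477 (200nM […]) for 30 min. cAMP read by HTRF (665/620 nm).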

Assay [15] has the same target. The assay can be described thus: Dopamine D2 receptor (DRD2) small molecule antagonists, cell-based qHTS assay (AID 1963595; active = well fitted inhibition curve with a large enough effect in the signal ratio in the repeat runs, with a control signal flat; the % refers to the signal ratio). The method in brief:
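Cells were plated and grown for 24 h at 37 °C. Ro20-1724 (0.1 mM final) went in first, then compound for 10 min. NKH477 (200 nM) with quinpirole (12 nM) followed for 30 min at RT, then HTRF detection reagents for 1 h.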

Assay [16] can be described thus: cAMP Responsive Elements (CRE) small molecule agonists, cell-based qHTS assay (AID 1963590). The method in brief: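 Test agents in DMSO were incubated 3 h at 37 C/5% CO2 with CRE-bla HEK 293T cells seeded 18 h earlier; LiveBLAzer B/G FRET substrate was added and read after 2 h at room temperature.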
The target in assay [17] is Beta-2 adrenergic receptor (Homo sapiens) (UniProt P07550). Put plainly: Adrenergic beta2 receptor (ADRB2) small molecule agonists, cell-based qHTS assay (AID 1963593).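 Note: CHO cells stably overexpressing human ADRB2.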 The method in brief: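 CHO cells stably over-expressing ADRB2 were plated overnight at 37C, then dosed with compounds plus a stimulation mix containing 100uM IBMX and 25uM Ro-20-1724 for 0.5hr at room temperature. cAMP was measured by HTRF competition, 1hr.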

Assay [18] in a line: p53 small molecule agonists, cell-based qHTS assay: qHTS cell viability counter screen (AID 1963581). Note: nearly all actives have a fitted effect of over 45% in size. An outline of the steps: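 qHTS counter screen: 16 h compound exposure at 37 C of p53RE-bla HCT-116 cells (4,000 per well, seeded 5 h prior), cell viability by ATP luminescence.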

Sequence of KiSS-1 receptor (Homo sapiens) (Q969F8 whole entry, looked up): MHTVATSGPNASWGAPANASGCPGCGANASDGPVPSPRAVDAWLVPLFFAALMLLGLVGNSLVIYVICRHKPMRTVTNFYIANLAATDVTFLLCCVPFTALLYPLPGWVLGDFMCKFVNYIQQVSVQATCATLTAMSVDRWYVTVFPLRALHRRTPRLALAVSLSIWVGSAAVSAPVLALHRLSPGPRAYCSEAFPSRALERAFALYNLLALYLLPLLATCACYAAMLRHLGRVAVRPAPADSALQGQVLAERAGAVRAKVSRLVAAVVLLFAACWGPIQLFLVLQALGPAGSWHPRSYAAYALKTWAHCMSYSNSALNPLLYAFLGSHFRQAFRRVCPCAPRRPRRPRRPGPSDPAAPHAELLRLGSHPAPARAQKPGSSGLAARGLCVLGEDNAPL
Sequence of D(2) dopamine receptor (Homo sapiens) (P14416 whole entry, looked up): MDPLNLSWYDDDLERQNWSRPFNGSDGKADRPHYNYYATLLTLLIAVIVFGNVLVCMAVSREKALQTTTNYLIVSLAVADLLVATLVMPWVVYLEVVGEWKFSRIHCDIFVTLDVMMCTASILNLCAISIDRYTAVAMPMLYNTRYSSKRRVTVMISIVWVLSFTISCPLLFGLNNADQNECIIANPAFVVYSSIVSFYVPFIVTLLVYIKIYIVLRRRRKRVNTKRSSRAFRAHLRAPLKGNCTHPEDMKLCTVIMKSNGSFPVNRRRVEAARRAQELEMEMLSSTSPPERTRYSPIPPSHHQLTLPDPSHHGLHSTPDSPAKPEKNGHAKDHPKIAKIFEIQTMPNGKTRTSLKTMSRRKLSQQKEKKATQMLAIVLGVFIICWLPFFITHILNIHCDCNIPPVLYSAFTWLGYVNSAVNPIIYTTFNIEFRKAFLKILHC
Sequence of Gonadotropin-releasing hormone receptor (Homo sapiens) (P30968 whole entry, looked up): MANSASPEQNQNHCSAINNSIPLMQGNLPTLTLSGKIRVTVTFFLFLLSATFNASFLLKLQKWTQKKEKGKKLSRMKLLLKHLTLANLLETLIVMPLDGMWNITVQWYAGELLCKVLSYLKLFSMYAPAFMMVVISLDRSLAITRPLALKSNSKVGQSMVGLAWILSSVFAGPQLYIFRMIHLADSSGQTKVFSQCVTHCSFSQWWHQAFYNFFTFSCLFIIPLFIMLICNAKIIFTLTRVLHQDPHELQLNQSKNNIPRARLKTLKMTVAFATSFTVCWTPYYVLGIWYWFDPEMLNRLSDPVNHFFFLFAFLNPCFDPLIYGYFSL
Sequence of Muscarinic acetylcholine receptor M1 (Homo sapiens) (P11229 whole entry, looked up): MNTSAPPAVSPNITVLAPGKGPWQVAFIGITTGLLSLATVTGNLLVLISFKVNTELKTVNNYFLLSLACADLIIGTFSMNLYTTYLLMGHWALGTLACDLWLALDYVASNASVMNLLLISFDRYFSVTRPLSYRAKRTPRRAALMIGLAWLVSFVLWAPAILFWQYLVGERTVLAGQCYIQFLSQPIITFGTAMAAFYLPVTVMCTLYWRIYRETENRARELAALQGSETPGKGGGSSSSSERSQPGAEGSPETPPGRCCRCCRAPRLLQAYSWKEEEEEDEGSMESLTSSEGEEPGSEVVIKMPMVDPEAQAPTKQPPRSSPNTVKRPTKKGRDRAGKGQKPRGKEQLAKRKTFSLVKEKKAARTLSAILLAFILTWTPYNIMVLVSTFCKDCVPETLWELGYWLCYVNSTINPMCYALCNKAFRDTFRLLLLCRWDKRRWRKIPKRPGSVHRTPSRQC
Sequence of 5-hydroxytryptamine receptor 2A (Homo sapiens) (P28223 whole entry, looked up): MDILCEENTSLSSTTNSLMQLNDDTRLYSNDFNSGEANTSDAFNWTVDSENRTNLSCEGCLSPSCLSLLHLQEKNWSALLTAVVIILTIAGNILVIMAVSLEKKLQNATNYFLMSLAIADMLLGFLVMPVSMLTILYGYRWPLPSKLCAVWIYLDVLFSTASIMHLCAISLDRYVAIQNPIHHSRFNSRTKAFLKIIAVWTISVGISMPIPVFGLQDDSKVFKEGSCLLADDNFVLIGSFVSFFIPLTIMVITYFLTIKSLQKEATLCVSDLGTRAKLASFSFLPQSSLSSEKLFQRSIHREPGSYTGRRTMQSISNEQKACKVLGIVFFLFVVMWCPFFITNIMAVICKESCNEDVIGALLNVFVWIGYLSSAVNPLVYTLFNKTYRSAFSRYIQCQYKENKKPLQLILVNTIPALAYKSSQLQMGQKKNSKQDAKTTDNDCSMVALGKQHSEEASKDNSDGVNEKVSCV
Sequence of Beta-2 adrenergic receptor (Homo sapiens) (P07550 whole entry, looked up): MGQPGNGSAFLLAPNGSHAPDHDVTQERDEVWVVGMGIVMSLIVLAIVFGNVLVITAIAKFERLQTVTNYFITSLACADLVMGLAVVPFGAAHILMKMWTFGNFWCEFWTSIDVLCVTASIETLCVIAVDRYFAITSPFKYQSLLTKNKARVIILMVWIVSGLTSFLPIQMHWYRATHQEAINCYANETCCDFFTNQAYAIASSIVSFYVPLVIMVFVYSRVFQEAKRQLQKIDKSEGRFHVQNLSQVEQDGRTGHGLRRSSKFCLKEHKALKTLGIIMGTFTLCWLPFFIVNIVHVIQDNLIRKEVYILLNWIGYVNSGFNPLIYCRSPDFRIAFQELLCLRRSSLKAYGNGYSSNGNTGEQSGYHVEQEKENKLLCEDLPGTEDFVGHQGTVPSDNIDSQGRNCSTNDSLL

`CC(C)N(c1ccccc1)C(C)C`: the Potency result in [1], in [2], in [3], in [4], in [5] and in assay [6] was “inactive” throughout. For the same compound, the Potency result in assay [7], in [8], in assay [9], in assay [10], in assay [11] and in [12] was “inactive” throughout. The Potency entry in [13], in assay [14] and in assay [15] was “inactive” throughout.

With `CC(=O)c1ccc2c(c1)Cc1ccccc1-2`, the Potency result in assay [1], in [2], in [3], in [4], in assay [5] and in [6] was “inactive” throughout. For the same compound, the Potency entry in assay [7], in [8], in assay [9], in assay [10], in assay [11] and in [12] was “inactive” throughout. For the same compound, the Potency result in assay [13], in [14] and in assay [15] was “inactive” in each case.

In the case of `O=c1c2ccccc2oc2ccccc12`, the Potency result in [1], in assay [2], in assay [3], in assay [4], in assay [5] and in assay [6] was “inactive” throughout. Moreover, the Potency result in assay [7], in assay [8], in assay [9], in [10], in assay [11] and in assay [16] was “inactive” throughout. Moreover, the Potency result in assay [12], in assay [13], in [17], in assay [14] and in assay [15] was “inactive” each time.

For `Nc1ccc(Oc2ccc(N)c(N)c2)cc1`, the Potency result in [1], in assay [3], in [4], in assay [5], in assay [6] and in [7] was “inactive” each time. The Potency result in assay [8], in assay [9], in [10], in assay [11], in [16] and in [12] was “inactive” throughout. Moreover, the Potency result in assay [13], in assay [17] and in assay [15] was “inactive” in each case. Besides, the Potency in assay [2] is 6.11 µM (active).

With `O=C1CCc2cc(OCCCCc3nnnn3C3CCCCC3)ccc2N1`, the Potency entry in assay [1], in assay [2], in assay [3], in [4], in [5] and in assay [6] was “inactive” each time. The Potency result in assay [7], in assay [18], in assay [17] and in assay [14] was “inactive” each time.

Regarding `N#CCCNCCC#N`, the Potency entry in assay [1], in [2], in assay [3], in assay [4], in assay [5] and in [6] was “inactive” throughout. The Potency entry in [7], in [8], in assay [9], in [10], in [11] and in [16] was “inactive” in each case. Besides, the Potency result in assay [12], in [13], in assay [14] and in assay [15] was “inactive” in each case.

Consider `CCN(CC)CCNC(C(=O)OCCC(C)C)c1ccccc1` (centres undefined), for which the Potency result in assay [1], in [2], in [3], in assay [4], in assay [5] and in assay [6] was “inactive” in each case. Moreover, the Potency entry in assay [7], in assay [8], in assay [9], in assay [11], in [12] and in assay [13] was “inactive” each time. The Potency result in assay [14] and in [15] was “inactive” in each case. In addition, in [10], the Potency is 0.516 µM (active).

Consider `COc1ccc(/C=N/NC(=O)c2ccncc2)cc1OC`, for which the Potency result in [1], in [2], in [3], in [4], in assay [5] and in assay [6] was “inactive” in each case. Further, the Potency result in assay [7], in assay [8], in assay [9], in assay [10], in [11] and in [16] was “inactive” throughout. The Potency result in assay [12], in assay [13] and in [15] was “inactive” in each case.

Consider `C=C(C)C(=O)OCc1ccccc1`, for which the Potency result in assay [1], in [2], in [3], in [4], in assay [5] and in assay [6] was “inactive” each time. The Potency result in assay [7], in assay [8], in assay [9], in assay [10], in [12] and in assay [13] was “inactive” throughout. In addition, the Potency result in assay [17], in assay [14] and in [15] was “inactive” in each case.
